Screening data: PubChem BioAssay, National Center for Advancing Translational Sciences (NCATS)
Sampled rows, rich in hits. Any-hit rate of the full collection: about 12%.
Shiga toxin inh: blocks Shiga toxin action in Vero cells; inhibition, % at 38.7 µM; Vero cells, Shiga toxin protein synthesis inhibition reporter; 290,000 tested, 9.2% active; AID 2315; in the data active = inhibition mostly above about 28%, no sharp cut-off; inactive = mostly below about 43%; also: 0% is about no effect
CHX counter: counter-screen for Shiga toxin inhibitors: cycloheximide protein synthesis inhibition. 300,000 tested, 12% active. cell reporter, cycloheximide protein synthesis inhibition counterscreen. AID 2314. max response, %; in the data active = max response mostly above about 13%, no sharp cut-off; inactive = mostly below about 14%; also: read at 38.3 µM for the half of the compounds with a filed dose; 0% is about no effect
LASV entry inh: inhibitors of Lassa virus binding or cell entry | Lassa virus pseudotype entry inhibition, cell reporter | Potency, µM (highest dose often 37.9 µM), for the others: top-dose activity change, negative = inhibition, actives largely listed as inhibitors | 300,000 tested, 1.2% active | AID 540256; calls by dose curve; tested in HEK293 cells; also: potency is read from the fitted curve at half-maximal effect; % is scaled to controls: 0 for no effect and ±100 for the full control effect; nearly all actives have a fitted effect of over 50% in size
MARV entry inh: blocks Marburg virus binding to or entry into cells. Marburg virus pseudotyped entry inhibition, cell reporter. Potency, µM (series often up to 37.8 µM), without a hit: top-dose activity change, negative = inhibition, actives largely listed as inhibitors. 300,000 tested, 1.8% active. AID 540276; calls by dose curve; tested in HEK293 cells; also: potency is read from the fitted curve at half-maximal effect; % is scaled to controls: 0 for no effect and ±100 for the full control effect
* marks the source's active call; other numbers are inactive results; ? = inconclusive; nt = not tested or not shown; ! = a repeat was not active; [ ] = remark or other dose.

SMILES	Shiga toxin inh	CHX counter	LASV entry inh	MARV entry inh
O=C(OCc1ccc(Cl)c(Cl)c1)c1ccc[nH]1	111*	23*	1%	-25%
CC(=O)c1[nH]c(C)c(C(=O)N2CCCC(Nc3cccc(F)c3)C2)c1C (centres undefined)	7	2	nt	nt
COc1ccc(C(=O)CCN2CCCCCC2)cc1	14	11	-24%	-4%
Cc1cc(Cl)c2oc(C(=O)NC3CCC(O)CC3)c(C)c2c1 (centres undefined)	nt	21*	nt	nt
CCOc1cc(N2CCOCC2)c(OCC)cc1NC(=O)CN1C(=O)NC(CC)(c2ccc(F)cc2)C1=O (centres undefined)	nt	nt	13%	5%
Cc1ccc(-c2nc3cccnc3o2)cc1NC(=O)COc1ccc(Cl)cc1C	-18	4	-26%	?
Cc1ccc(N=C(c2cccs2)N2CCOCC2)cc1	59*	15*	19%	21%
COc1ccccc1-c1noc(-c2cc(OC)c(OC)c(OC)c2)n1	4	-2	?	-22%
Cc1ccc(Nc2nc(N)nc(CSc3nc4ccccc4s3)n2)cc1	37*	37*	?	?
Cc1ccc(-c2nc(C3CCN(S(C)(=O)=O)CC3)no2)cc1	38	28*	26%	?
O=S(=O)(Nc1nc2c(s1)CCCC2)c1ccc(F)cc1	55	21*	24%	3%
NC(=O)c1cc2cc([N+](=O)[O-])ccc2oc1=O	-21	-1	nt	nt
CN(C)c1ccc(C2C=C(c3ccccc3)Nc3nnnn32)cc1 (centres undefined)	nt	nt	1%[46.1 µM]	?
O=C(COc1ccccc1Cl)Nc1ccc2oc(=O)ccc2c1	31	12	1%	-2%[46.1 µM]
COc1ccc(CC(C)Nc2cccc(SC)c2)cc1 (centres undefined)	-3	-3	nt	nt
Nc1nc2ccccc2n1Cc1ccc(Cl)c(Cl)c1	nt	-2	2%[46.1 µM]	10µM*
CCN1CCN(c2oc(/C=C/c3ccccc3OC)nc2C#N)CC1	nt	nt	-19%[46.1 µM]	-1%[46.1 µM]
C=CCN1CC[C@]23c4c5ccc(O)c4O[C@H]2/C(=N/NC(=O)c2ccccc2)CC[C@@]3(O)[C@H]1C5	nt	nt	?	0.089µM*!
Cc1nn(C)c(C)c1CN(Cc1nc(CCC(C)C)no1)C(C)C	-2	2	?	?
O=C(COC(=O)COc1ccccc1[N+](=O)[O-])Nc1ccc2c(c1)OCO2	nt	nt	15%[46.1 µM]	14%[46.1 µM]
N#Cc1ccc(OC(=O)c2cc(-c3ccc(Cl)cc3)on2)cc1	nt	nt	6%[46.1 µM]	22%[46.1 µM]
O=C(N/N=C/c1c(O)n(Cc2ccco2)c(=O)[nH]c1=O)c1ccccc1O	73*	22*	-8%	-2%[46.1 µM]
CCOc1ccc(NC(=S)NCc2ccc3[nH]c(C)cc3c2)cc1	29	9	2.9µM*	2%
O=C(/C=C/c1ccco1)NC(=S)Nc1cccc(C(=O)O)c1	45*	23*	28%[46.1 µM]	-14%[46.1 µM]
Cc1cc(C)n2nc(SCCOc3ccccc3F)nc2n1	114*	26*	5%	21%[46.1 µM]
SMILES	Shiga toxin inh	CHX counter	LASV entry inh	MARV entry inh
COc1ccc(/C=C/C(=O)NC(=S)Nc2ccccn2)cc1	90*	47*	nt	nt
CC(=O)N[C@@H](Cc1c[nH]c2ccccc12)C(=O)NC1CC1	-5	-2	nt	nt
Fc1ccc(/C=N\Nc2cccc(F)c2)cc1	-9	-2	7%[46.1 µM]	16%[46.1 µM]
O=C(Nc1ccc(-c2nc3ccccc3o2)cc1)c1cccnc1	115*	44*	0%	?
Cc1cc(N)n2nc(C)c(-c3ccccc3)c2n1	21	13*	?	25%
Cc1ccc(Nc2nc(CSc3n[nH]c(N)n3)cs2)cc1	66*	31*	nt	nt
O=C(NCc1ccco1)c1ccc2[nH]c(=O)c(=O)[nH]c2c1	-5	-4	nt	nt
c1ccc(Oc2ncnc3oc(-c4ccccc4)cc23)cc1	2	-1	-1%	31%
COc1ccc(NC(=O)O/N=C/c2ccncc2)cc1	43*	15	-15%[46.1 µM]	7%[46.1 µM]
O=C(Nc1ccc(C(=O)N2CCCC2)cc1)c1ccccc1F	66*	36*	?	-10%
O=C1C=C(Nc2ccccc2C(=O)O)c2ccccc2C1=O	26	11	nt	nt
O=C(Nc1nc2ccc(F)cc2s1)c1ccccn1	26	-1	?	?
Cc1c(C(=O)Nc2ccc3c(c2)OCCO3)cnn1C	78*	48*	-7%[46.1 µM]	-20%[46.1 µM]
CC(C)(C)c1cccc(/C=N\O)c1O	nt	nt	nt	0%
CC(=O)Nc1cc(-c2ccccc2)ccc1O	44	4	5%	7%
COc1cc2c(cc1NC(=O)COC(=O)Cn1cnc3ccccc31)oc1ccccc12	79*	36*	2%	?
C[C@H]1CCC/C=C/[C@@H]2C[C@H](O)C[C@H]2[C@@H](O)/C=C/C(=O)O1	nt	nt	0.4µM*	0.28µM*
COc1ccc(C2(CNC(=O)C(=O)Nc3ccc(C)c(Cl)c3)CCCC2)cc1OC	nt	nt	-9%[46.1 µM]	9%[46.1 µM]
Cc1csc(NC(=O)CSc2ccc(-c3ccccc3)nn2)n1	17	11	?	?
C=C1CCN(C(C)C(=O)OCc2cccc(C)c2)S(=O)(=O)c2ccccc21 (centres undefined)	8	-8	nt	nt
Cn1ncc(N=Cc2ccccc2)c1C(N)=O	26	9	7%	-14%
CC(C)C[C@H](NC(=O)[C@H](CCCCN)NC(=O)CNC(=O)[C@H](CC(C)C)NC(=O)[C@@H](NC(=O)[C@@H]1CSSC[C@H](N)C(=O)N[C@@H](CO)C(=O)N[C@@H](CC(N)=O)C(=O)N[C@@H](CC(C)C)C(=O)N[C@@H](CO)C(=O)N[C@@H]([C@@H](C)O)C(=O)N1)C(C)C)C(=O)N[C@@H](CO)C(=O)N[C@@H](CCC(N)=O)C(=O)N[C@@H](CCC(=O)O)C(=O)N[C@@H](CC(C)C)C(=O)N[C@@H](Cc1cnc[nH]1)C(=O)N[C@@H](CCCCN)C(=O)N[C@@H](CC(C)C)C(=O)N[C@@H](CCC(N)=O)C(=O)N[C@H](C(=O)N[C@@H](Cc1ccc(O)cc1)C(=O)N1CCC[C@H]1C(=O)N[C@@H](CCCNC(=N)N)C(=O)N[C@H](C(=O)N[C@@H](CC(N)=O)C(=O)N[C@H](C(=O)NCC(=O)N[C@@H](CO)C(=O)NCC(=O)N[C@H](C(=O)N1CCC[C@H]1C(N)=O)[C@@H](C)O)[C@@H](C)O)[C@@H](C)O)[C@@H](C)O	-6	-8	nt	nt
Cc1cc(=O)n2cn[nH]c2n1	nt	nt	22%[46.1 µM]	-8%[46.1 µM]
CN(C)c1ccc(C(CNS(=O)(=O)c2ccc3ccccc3c2)N2CCOCC2)cc1 (centres undefined)	nt	nt	2%	-1%
C=C(C)CSc1nc2sc3c(c2c(=O)n1Cc1ccccc1)CC(C)(CC)OC3 (centres undefined)	nt	nt	-18%[46.1 µM]	nt
SMILES	Shiga toxin inh	CHX counter	LASV entry inh	MARV entry inh
O=C1c2ccccc2C(=O)N1CC1=NCCc2ccccc21	26	19	13%	?
CCc1ccc(C(=O)NNC(=O)c2c(CC)noc2C)cc1	nt	nt	21%	-2%[46.1 µM]
COc1ccccc1OCC(=O)N(Cc1nc(-c2ccccc2)no1)C1CCCCC1	43	15*	-23%	?
Cc1ccc(NC2=NCC(=O)N2Cc2cccs2)cc1C	24	29*	?	?
Cc1ccc(C(=O)NCC(=O)N2CCCN(S(=O)(=O)c3ccc(C)cc3)CC2)cc1	nt	nt	2%	1%
CCOc1ccc(C(=O)OCc2cc(=O)n3nc(C4CC4)sc3n2)cc1	nt	nt	12%[46.1 µM]	nt
Cc1ccc2nc(-c3sc4nc(C)cc(C)c4c3N)[nH]c2c1	43*	26*	13µM*	?
Cc1ccccc1Nc1nc(N)nc(-c2oc3ccccc3c2C)n1	122*	64*	-4%	?
Cc1cc(C)cc(NC(=O)CCc2nnc3n(C)c(=O)c4sccc4n23)c1	nt	nt	1%[46.1 µM]	10%[46.1 µM]
O=C(Nc1nnc(SCc2ccc(F)cc2)s1)c1ccccn1	93*	40*	?	?
Cc1cccn2cc(COc3ccc(-c4ccccc4)cc3)nc12	68*	71*	?	?
CSc1cccc(NC(=O)CCNS(=O)(=O)c2ccc3[nH]c(=O)oc3c2)c1	9	2	14%[46.1 µM]	8%[46.1 µM]
COc1cc(/C=N/NC(=O)CC#N)cc(Br)c1O	-18	-1	-16%	-3%[46.1 µM]
Cc1cc(C(=O)Nc2ccc3c(c2)OCO3)cs1	58*	39*	?	-26%
